This test in a line: chemical genetic growth profiling, strain panel (AID 1159580).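 Also: tested at 20 µM; growth read once vehicle control cultures reached saturation at 30 °C; 1 = growth at the plate median or of vehicle wells; lower values mean less growth of the strain.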 As to conditions: growth OD.
[1] abbreviates: S. cerevisiae deletion strains, locus YAL013W, strain DEP1, hits give low values.
[2] abbreviates: S. cerevisiae deletion strains, locus YBR229C, strain ROT2, hits give low values.
[3] abbreviates: S. cerevisiae deletion strains, locus YDL101C, strain DUN1, hits give low values.
[4] abbreviates: S. cerevisiae deletion strains, locus YDL134C, strain PPH21, hits give low values.
Setting [5] is: S. cerevisiae deletion strains, locus YDR150W, strain NUM1, hits give low values.
The mark [6] stands for this setting: S. cerevisiae deletion strains, locus YEL061C, strain CIN8, hits give low values.
Where [7] appears, read: S. cerevisiae deletion strains, locus YGR078C, strain PAC10, hits give low values.
Setting [8] is: S. cerevisiae deletion strains, locus YHR030C, strain SLT2, hits give low values.
[9] abbreviates: S. cerevisiae deletion strains, locus YHR087W, strain rtc3, hits give low values.
Setting [10] is: S. cerevisiae deletion strains, locus YJR043C, strain POL32, hits give low values.
Setting [11] is: S. cerevisiae deletion strains, locus YJR075W, strain HOC1, hits give low values.
[12] abbreviates: S. cerevisiae deletion strains, locus YLR039C, strain RIC1, hits give low values.
[13] abbreviates: S. cerevisiae deletion strains, locus YLR058C, strain SHM2 (second series), hits give low values.
Setting [14] is: S. cerevisiae deletion strains, locus YLR085C, strain ARP6, hits give low values.
The mark [15] stands for this setting: S. cerevisiae deletion strains, locus YLR262C, strain YPT6, hits give low values.
Where [16] appears, read: S. cerevisiae deletion strains, locus YML094W, strain GIM5, hits give low values.
The mark [17] stands for this setting: S. cerevisiae deletion strains, locus YMR219W, strain ESC1, hits give low values.
The mark [18] stands for this setting: S. cerevisiae deletion strains, locus YMR263W, strain SAP30, hits give low values.
Setting [19] is: S. cerevisiae deletion strains, locus YMR307W, strain GAS1, hits give low values.
Setting [20] is: S. cerevisiae deletion strains, locus YNL128W, strain TEP1, hits give low values.
The mark [21] stands for this setting: S. cerevisiae deletion strains, locus YNL153C, strain GIM3, hits give low values.
Setting [22] is: S. cerevisiae deletion strains, locus YNL298W, strain CLA4 (second series), hits give low values.
Where [23] appears, read: S. cerevisiae deletion strains, locus YNL322C, strain KRE1, hits give low values.
The mark [24] stands for this setting: S. cerevisiae deletion strains, locus YNR030W, strain Alg12, hits give low values.
[25] abbreviates: S. cerevisiae deletion strains, locus YPL055C, strain LGE1, hits give low values.
Where [26] appears, read: S. cerevisiae deletion strains, locus YPL241C, strain CIN2, hits give low values.
Where [27] appears, read: S. cerevisiae deletion strains, locus YPR135W, strain CTF4, hits give low values.

Each structure is given as a SMILES string. Among all 5,500 compounds or so, about 2,000 (36%) were called active. About 18% were inconclusive and are not listed. Some of the results follow. A number with no mark means an inactive call. Rule as the data show it: active = normalized growth mostly below about 0.91 (no sharp cut-off); inconclusive = no clear call, values can overlap the other calls; inactive = mostly above about 0.92.

Turning to `COc1ccc(C=Nc2ccc(O)cc2)cc1`, the normalized growth reads like this: under setting [1], 0.999; under setting [2], 1.01; (S. cerevisiae deletion strains, locus YCL061C, strain MRC1, hits give low values) 0.979; under setting [3], 1.03; under setting [4], 1.03; under setting [5], 0.975. The normalized growth under setting [6] was 1.05; the normalized growth under setting [7] is 0.996; the normalized growth under setting [8] is 1.04; the normalized growth under setting [9] is 0.998; the normalized growth under setting [10] was 0.99; the normalized growth under setting [11] is 1.04. The normalized growth is 1.02 (S. cerevisiae deletion strains, locus YKL190W, strain CNB1, hits give low values); 0.936 under setting [12]; 1.02 under setting [13]; 1.03 under setting [14]; 0.931 under setting [15]; 1.01 under setting [16]. In addition, the normalized growth by setting is: under setting [17], 0.996; under setting [18], 1.02; under setting [19], 1.15; under setting [20], 1.02; under setting [21], 1.01; under setting [22], 1.04. Moreover, the normalized growth is, setting by setting: under setting [23], 0.994; under setting [24], 1.01; under setting [25], 1.04; under setting [26], 0.987; under setting [27], 0.995.

Take `COc1ccc(N=Cc2ccccc2O)cc1`: the normalized growth under setting [1] was 0.993; the normalized growth under setting [2] was 0.99; the normalized growth under setting [3] is 0.991; the normalized growth under setting [4] was 1.01; the normalized growth under setting [5] is 0.952; the normalized growth under setting [6] was 0.991. Moreover, the normalized growth under setting [7] was 0.995; the normalized growth under setting [8] is 0.879; the normalized growth under setting [9] is 0.969; the normalized growth under setting [10] is 0.956; the normalized growth under setting [11] is 0.967; the normalized growth under setting [12] is 0.841. Besides, the normalized growth by setting is: under setting [13], 0.988; under setting [14], 0.999; under setting [15], 0.813 (active); under setting [16], 0.978; under setting [17], 0.976; under setting [18], 0.963. Further, the normalized growth was 0.986 under setting [20]; 1.01 under setting [21]; 0.975 under setting [22]; 0.985 under setting [23]; 0.973 under setting [24]; 0.819 (S. cerevisiae deletion strains, locus YOL006C, strain TOP1, hits give low values). The normalized growth is 0.912 under setting [25]; 0.977 under setting [26]; 0.86 under setting [27]; 0.977 (S. cerevisiae strains, strain wild type, hits give low values).

As for `CCCN(CCC)CCc1c[nH]c2ccc(C(N)=O)cc12`, the normalized growth reads like this: (S. cerevisiae deletion strains, locus YAL040C, strain CLN3, hits give low values) 1.07; (S. cerevisiae deletion strains, locus YCL061C, strain MRC1 (second series), hits give low values) 0.996; (S. cerevisiae deletion strains, locus YDR363W, strain ESC2, hits give low values) 0.981; (S. cerevisiae deletion strains, locus YER002W, strain NOP16, hits give low values) 0.991; under setting [18], 0.988; under setting [19], 1. The normalized growth is, setting by setting: (S. cerevisiae deletion strains, locus YNL175C, strain NOP13, hits give low values) 1.05; (S. cerevisiae deletion strains, locus YNL197C, strain WHI3, hits give low values) 1.02; (S. cerevisiae deletion strains, locus YNL224C, strain SQS1, hits give low values) 0.994; under setting [23], 0.95; (S. cerevisiae deletion strains, locus YOR083W, strain WHI5 (second series), hits give low values) 1.01; under setting [26], 0.988.
